Measured values published in PubChem BioAssay.

Assay: osmotic lysis modulators in infected erythrocytes, primary screen, PSAC antagonist project, cell-based, P. falciparum Indochina, OD700, 3 h (AID 1156)
Details: higher = more signal, called active from +8 up or from −8 down

z-score, inactive:
CCCNC(=O)OC[C@H]1O[C@H](CCON=Cc2ccc(C(=O)N3[C@H](c4ccc(C)cc4)[C@@H](C)CC[C@H]3C(=O)OC)cc2)C=C[C@@H]1Oc1ccc(OC)cc1 0.0952, C[C@@H]1CC[C@H]2C(=O)O[C@@H](Cc3ccccc3)CN2[C@H]1c1ccc(Br)cc1 0.277, Cc1cc2c(nc1C)CCCCN2CC(C)ON=C1[C@H]2CCn3c(=O)n(-c4ccccc4)c(=O)n3[C@H]2[C@H](O)[C@@H]2O[C@H]12 (stereo partly specified) 0.417, C#CCCCON=C1C[C@@H](O)[C@@H](O)[C@@H]2[C@@H]3C(=O)N(c4ccc(F)cc4F)C(=O)[C@@H]3CC[C@@H]12 0.642, CCOC(=O)NN=C1C[C@@H](O)[C@@H](O)[C@@H]2[C@@H]3C(=O)N(c4cccc(Oc5ccccc5)c4)C(=O)[C@@H]3CC[C@@H]12 0.471, CO[C@@H]1COC(=O)[C@H](CCSC)NC(=O)CC=C[C@@H](C)COC(=O)CCC[C@H]1C 2.07, O=c1n(-c2ccccc2)c(=O)n2n1CC[C@@H]1C(=NOCc3ccccc3)[C@H]3O[C@H]3[C@@H](O)[C@@H]12 0.349, C[C@@H](c1ccccc1)N1C(=O)[C@H]2[C@H]3[C@H](O)[C@H](O)CC(=NO[C@@H]4O[C@H](CO)[C@@H](O)[C@H](O)[C@H]4O)[C@@H]3CC[C@H]2C1=O -0.698, CC(C)=CCCC(C)=CCON=C1C[C@@H](O)[C@@H](O)[C@@H]2[C@@H]3C(=O)N(c4ccc(F)cc4F)C(=O)[C@@H]3CC[C@@H]12 2.06, Cc1ccc(S(=O)(=O)OC[C@H]2CN3[C@H](c4ccc(Br)cc4)[C@@H](C)CC[C@H]3C(=O)O2)cc1 0.896, CC(C)CON=C1C[C@@H](O)[C@@H](O)[C@@H]2[C@@H]3C(=O)N(C[C@@H]4CCCO4)C(=O)[C@@H]3CC[C@@H]12 -0.611, CC(C)=NOC[C@@H](C)[C@H](OCc1ccccc1)C(C)C 0.795, CO[C@H](C1CCCCC1)[C@H](C)C=CCC(=O)OCCCc1ccccc1 -1.17, CCOC(=O)[C@H](CC(C)C)NC(=O)CCC1CC(OC(=O)NCc2ccc3c(c2)OCO3)CC2(CCCC(COC(=O)NCc3cccc(C(F)(F)F)c3)O2)O1 (stereo partly specified) 0.286, CC(C)=CCCC(C)=CCON=C1C[C@@H](O)[C@@H](O)[C@@H]2[C@@H]3C(=O)N(C(C)(C)C)C(=O)[C@@H]3CC[C@@H]12 0.916, CCOC(=O)[C@H](Cc1ccccc1)NC(=O)CCC1CC(OC(=O)NCCc2ccc(F)cc2)CC2(CCCC(COC(=O)NCCc3ccccc3OC)O2)O1 (stereo partly specified) -0.106, C=CC[C@@H]1C=C[C@H](ON=C(C)CCC(=O)OC[C@H]2O[C@H](c3ccccc3)C=C[C@@H]2Oc2ccc(OC)cc2)[C@@H](CO)O1 1.2, CCOC(=O)[C@H](CC(C)C)NC(=O)CCC1CC(OC(=O)NCc2cccc3ccccc23)CC2(CCCC(COC(=O)NCCCN3CCCC3=O)O2)O1 (stereo partly specified) 0.662, CCCCC#C[C@@H]1C=C[C@H](Oc2ccc(C(=O)OC)cc2)[C@@H](COC(=O)OCC)O1 0.77, COC(=O)[C@@H]1CC[C@H](C)[C@@H](c2ccc(C)cc2)N1C(=O)c1ccc(C=NO[C@@H]2O[C@H](COC(C)=O)[C@@H](OC(C)=O)[C@H](OC(C)=O)[C@H]2OC(C)=O)cc1 0.819, C=CC[C@@H]1C=C[C@H](ON=C[C@@H](C)[C@H](OCc2ccccc2)C(C)C)[C@@H](CO)O1 -0.667, COC(=O)CC=C[C@@H](C)[C@@H](C=NOCC[C@@H]1C=C[C@H](OC(C)=O)[C@@H](COC(C)=O)O1)OC -0.5, CC(CCN1CCCCc2nc(C)c(C)cc21)=NO[C@H](C)c1cn([C@H](CO)Cc2ccccc2)nn1 0.758, CC[C@@H](c1ccccc1)n1c(=O)n2n(c1=O)[C@H]1[C@H](O)[C@@H]3O[C@@H]3C(=NOC[C@@H](O)COCc3ccco3)[C@H]1CC2 -0.18, C#CCCCON=C1[C@H]2CCn3c(=O)n(-c4ccccc4)c(=O)n3[C@H]2[C@H](O)[C@@H]2O[C@H]12 0.43, CC(C)=CCCC(C)=CCON=C1C[C@@H](O)[C@@H](O)[C@@H]2[C@@H]3C(=O)N(Cc4ccccc4)C(=O)[C@@H]3CC[C@@H]12 0.0336
